In PubChem BioAssay AID1117353 (Cheminformatics & Chemogenomics Research Group (CCRG), …, 2015):
Unmarked numbers belong to inactive results. Active and inactive are the calls of the source. Rule as the data show it: active = inhibition above about 50%; inactive = the rest.

Target: Vascular endothelial growth factor receptor 2 (Homo sapiens) (UniProt P35968)
Experiment: VEGFR2 inhibitors, primary assay, biochemical, Homo sapiens, LANCE Ultra TR-FRET, NPC library (AID 1117353)
Settings: LANCE Ultra TR-FRET kinase assay; at 20 µM (top of the series)

Sequence of Vascular endothelial growth factor receptor 2 (Homo sapiens) (P35968 whole entry, looked up): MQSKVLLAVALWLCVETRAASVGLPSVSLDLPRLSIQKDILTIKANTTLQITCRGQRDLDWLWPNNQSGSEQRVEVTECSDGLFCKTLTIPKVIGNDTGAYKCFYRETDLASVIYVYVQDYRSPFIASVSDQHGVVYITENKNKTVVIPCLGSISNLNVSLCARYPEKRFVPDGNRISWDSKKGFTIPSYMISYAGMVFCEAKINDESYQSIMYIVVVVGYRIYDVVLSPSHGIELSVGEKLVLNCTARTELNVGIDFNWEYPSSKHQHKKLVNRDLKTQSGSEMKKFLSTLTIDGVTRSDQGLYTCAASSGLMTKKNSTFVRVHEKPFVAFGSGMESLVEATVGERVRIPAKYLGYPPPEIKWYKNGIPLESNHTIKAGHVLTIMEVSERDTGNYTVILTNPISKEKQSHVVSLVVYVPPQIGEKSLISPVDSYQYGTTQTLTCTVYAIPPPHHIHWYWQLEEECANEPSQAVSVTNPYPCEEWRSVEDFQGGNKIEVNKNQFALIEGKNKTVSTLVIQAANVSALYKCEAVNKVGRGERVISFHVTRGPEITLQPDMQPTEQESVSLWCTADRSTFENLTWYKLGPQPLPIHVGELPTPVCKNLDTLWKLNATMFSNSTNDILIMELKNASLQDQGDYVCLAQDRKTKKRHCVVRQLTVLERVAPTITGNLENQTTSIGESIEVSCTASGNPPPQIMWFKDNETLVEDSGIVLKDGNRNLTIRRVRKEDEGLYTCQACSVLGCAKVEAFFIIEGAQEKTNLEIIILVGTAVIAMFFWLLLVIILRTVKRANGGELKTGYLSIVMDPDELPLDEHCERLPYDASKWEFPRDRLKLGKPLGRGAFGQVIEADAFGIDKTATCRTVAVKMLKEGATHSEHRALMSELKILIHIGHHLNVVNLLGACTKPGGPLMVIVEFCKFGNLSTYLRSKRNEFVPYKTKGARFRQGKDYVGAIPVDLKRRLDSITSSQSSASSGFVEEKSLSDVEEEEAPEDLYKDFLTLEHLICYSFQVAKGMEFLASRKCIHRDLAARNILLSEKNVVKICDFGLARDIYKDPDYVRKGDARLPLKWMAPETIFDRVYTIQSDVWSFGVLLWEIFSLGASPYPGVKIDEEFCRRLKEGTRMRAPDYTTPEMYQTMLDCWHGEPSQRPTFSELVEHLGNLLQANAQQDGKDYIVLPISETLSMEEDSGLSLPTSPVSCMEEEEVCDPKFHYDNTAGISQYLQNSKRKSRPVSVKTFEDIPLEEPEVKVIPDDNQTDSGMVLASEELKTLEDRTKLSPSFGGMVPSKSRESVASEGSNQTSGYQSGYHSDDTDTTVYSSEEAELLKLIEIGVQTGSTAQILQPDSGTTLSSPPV

Q: Nc1nc(=S)c2[nH]cnc2[nH]1 was tested. Which inhibition did it give?
A: -5.99%

Q: How did the inhibition turn out when CC(C)C[C@H](NC(=O)[C@H](Cc1ccccc1)NC(=O)c1cnccn1)B(O)O was run?
A: 19%

Q: For Cc1nc2ccc(CN(C)c3ccc(C(=O)N[C@@H](CCC(=O)O)C(=O)O)s3)cc2c(=O)[nH]1, which inhibition is on record?
A: 7.13%

Q: Which inhibition does the source give for Cc1cc2c(C(C)C)c(O)c(O)c(C=O)c2c(O)c1-c1c(C)cc2c(C(C)C)c(O)c(O)c(C=O)c2c1O here?
A: -2.11%

Q: O=C(O)c1ccc(-n2nc(-c3ccccc3O)nc2-c2ccccc2O)cc1 was tested. Which inhibition did it give?
A: -16.1%

Q: Cc1ccccc1C(=O)Nc1ccc(C(=O)N2CCCC(N(C)C)c3ccccc32)cc1 (stereo not drawn) was tested. Which inhibition did it give?
A: 41.5%

Q: How did the inhibition turn out when C[n+]1c2cc(N)ccc2cc2ccc(N)cc21 (tested in a mixture with another compound) was run?
A: -22%

Q: With COC(=O)Nc1nc2ccc(C(=O)c3ccccc3)cc2[nH]1 as the molecule, how does the inhibition read?
A: 74.1% (active)

Q: How did the inhibition turn out when CCCN(CCC)C(=O)C(CCC(=O)OCCCN1CCN(CCOC(=O)Cc2c(C)n(C(=O)c3ccc(Cl)cc3)c3ccc(OC)cc23)CC1)NC(=O)c1ccccc1 (stereo not drawn) was run?
A: -17.9%

Q: For CC(=O)[C@]1(O)Cc2c(O)c3c(c(O)c2[C@@H](O[C@H]2C[C@H](N)[C@H](O)[C@H](C)O2)C1)C(=O)c1ccccc1C3=O, which inhibition is on record?
A: -143%

Q: Which inhibition does the source give for CCCOc1ccc2nc(NC(=O)OC)[nH]c2c1 here?
A: 10.2%

Q: Which inhibition does the source give for CNC(=O)c1ccccc1Sc1ccc2c(/C=C/c3ccccn3)n[nH]c2c1 here?
A: 100% (active)

Q: With COCc1c(C(C)C)nc(C(C)C)c(/C=C/[C@@H](O)C[C@@H](O)CC(=O)O)c1-c1ccc(F)cc1 as the molecule, how does the inhibition read?
A: 31.8%

Q: With CCCCc1oc2ccccc2c1C(=O)c1cc(I)c(OCCN(CC)CC)c(I)c1 as the molecule, how does the inhibition read?
A: 22.9%

Q: Which inhibition does the source give for CCCCCCCCCCCCCCCCCCNC(=O)OC1CCN(C(=O)OC[C@H](COC(=O)N(Cc2cccc[n+]2CC)C(=O)c2ccccc2OC)OC)CC1 here?
A: -459%

Q: COc1cc(NCc2ccc3nc(N)nc(N)c3c2C)cc(OC)c1OC was tested. Which inhibition did it give?
A: 35.8%

Q: How did the inhibition turn out when CC[C@@]1(O)C(=O)OCc2c1cc1n(c2=O)Cc2c-1nc1ccccc1c2/C=N/OC(C)(C)C was run?
A: 18.1%

Q: How did the inhibition turn out when CC(C)(C)C1CCC(CC2=C(O)c3ccccc3C(=O)C2=O)CC1 (stereo not drawn) was run?
A: -21.1%

Q: With CN(C)c1ccc2nc3ccc(=[N+](C)C)cc-3sc2c1 as the molecule, how does the inhibition read?
A: -6.83%

Q: How did the inhibition turn out when COc1cccc2c1C(=O)c1c(O)c3c(c(O)c1C2=O)C[C@@](O)(C(C)=O)C[C@@H]3O[C@H]1C[C@H](N)[C@H](O)[C@H](C)O1 was run?
A: 14%

Q: How did the inhibition turn out when COc1c(C)c2c(c(O)c1C/C=C(\C)CCC(=O)OCCN1CCOCC1)C(=O)OC2 was run?
A: -1.65%

Q: For COc1ccc(-c2ccc3cc(C(=O)O)ccc3c2)cc1C12CC3CC(CC(C3)C1)C2, which inhibition is on record?
A: 96.3% (active)

Q: For COc1ccc(-c2nc3ccc(C4=NNC(=O)CC4C)cc3[nH]2)cc1 (stereo not drawn), which inhibition is on record?
A: -36.5%

Q: Cc1cc(O)c2ccccc2c1O was tested. Which inhibition did it give?
A: 50% (active)

Q: For CCC1=C[C@@H]2CN(C1)Cc1c([nH]c3ccccc13)[C@@](C(=O)OC)(c1cc3c(cc1OC)N(C)[C@H]1[C@@](O)(C(=O)OC)[C@H](OC(C)=O)[C@]4(CC)C=CCN5CC[C@]31[C@@H]54)C2, which inhibition is on record?
A: -20.3%

Q: S=c1nc[nH]c2nc[nH]c12 was tested. Which inhibition did it give?
A: 15.9%

Q: For CCC(C)n1ncn(-c2ccc(N3CCN(c4ccc(OC[C@H]5CO[C@](Cn6cncn6)(c6ccc(Cl)cc6Cl)O5)cc4)CC3)cc2)c1=O (stereo partly drawn), which inhibition is on record?
A: 22.4%

Q: Which inhibition does the source give for O=C(Nc1ccc([N+](=O)[O-])cc1Cl)c1cc(Cl)ccc1O here?
A: 5.08%

Q: COC(=O)Nc1nc2ccc(C(=O)C3CC3)cc2[nH]1 was tested. Which inhibition did it give?
A: 69.1% (active)

Q: With CSc1ccc2c(c1)C(N1CCN(C)CC1)Cc1ccccc1S2 (stereo not drawn) as the molecule, how does the inhibition read?
A: -11.8%

Q: How did the inhibition turn out when CCN(CC)CCNc1ccc(CO)c2sc3ccccc3c(=O)c12 was run?
A: 7.72%

Q: How did the inhibition turn out when [O-][n+]1ccccc1SSc1cccc[n+]1[O-] was run?
A: -17.4%

Q: Nc1ccc2cc3ccc(N)cc3nc2c1 was tested. Which inhibition did it give?
A: -25.5%

Q: With COc1cc(-c2ccc(=O)[nH]n2)ccc1OC(F)F as the molecule, how does the inhibition read?
A: -22.3%

Q: CC[C@]1(O)C[C@@H]2CN(CCc3c([nH]c4ccccc34)[C@@](C(=O)OC)(c3cc4c(cc3OC)N(C)[C@H]3[C@@](O)(C(=O)OC)[C@H](OC(C)=O)[C@]5(CC)C=CCN6CC[C@]43[C@@H]65)C2)C1 was tested. Which inhibition did it give?
A: -21.1%

Q: Oc1c(Cl)cc(Cl)c2cccnc12 was tested. Which inhibition did it give?
A: -23.4%

Q: With CCCCCCCCCCCCCCCC[n+]1ccccc1 as the molecule, how does the inhibition read?
A: -114%

Q: For COc1ccc2cc1Oc1ccc(cc1)C[C@H]1c3c(cc4c(c3Oc3cc5c(cc3OC)CCN(C)[C@@H]5C2)OCO4)CCN1C, which inhibition is on record?
A: 30.3%
